Screen size: about 300,000 compounds; about 2,300 (0.77%) were called active. The sample holds actives, similar compounds and a random draw of the others, so the mix is not that of the screen.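 The calls were made as follows: active = mean activation of at least 80% with every replicate also reaching 80%; inconclusive = mean reaches 80% but some replicate falls short; inactive = the rest.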 Where a SMILES comes first, the peptide text is derived from it. [ ]: non-standard residue; d: D form. ξ: configuration not given here. Ac5c = NC1(C(=O)O)CCCC1; ξS = NC(CO)C(=O)O

The test is described as follows: MITF-driven TRPM1 luciferase induction in melanoma cells – cell-based, SK-MEL-5, single point, primary screen (AID 588334).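 Also: 0% = neutral control wells and 100% = parthenolide positive control wells.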 Particulars: SK-MEL-5 TRPM1-promoter luciferase, 24 h; at 12.5 µM; active compounds read high; % of positive control, neutral wells = 0.
With `O=C(NN=Cc1ccccc1)c1ccccc1`, the activation is 55% (inactive).

In the case of `COc1ccc(CC(=O)NC(C)c2ccc(Cl)c(Cl)c2)cc1S(=O)(=O)N1CCOCC1` (configuration not stated), the activation is 6.68% (inactive).

In the case of `CCOC(=O)C(C)n1cnc2sc(C)c(C)c2c1=O` (configuration not stated), the activation is 2.04% (inactive).

As for `C=CCOC(=O)N1CCC2CC1c1cc(-c3ccc(OC)cc3)ccc12` (configuration not stated), the activation is -2.99% (inactive).

In the case of `Cc1cnc(C(=O)OCC(=O)N2CCc3ccccc32)cn1`, the activation was -0.372% (inactive).

For `O=c1c(Cl)c(NC2CC2)cnn1-c1ccccc1`, the activation was 6.24% (inactive).

Regarding `COc1cc(C(=O)OCC(=O)NC23CC4CC(CC(C4)C2)C3)cc(OC)c1OC`, the activation was -3.15% (inactive).

Consider `CN(C(=O)c1cccc(NC(=O)Cc2cccc(NC(=O)C3CCCN(C(=O)C4CC4)C3)c2)c1)C1CCC1` (configuration not stated), for which the activation was -0.0755% (inactive).

As for `Cc1cc(NC(=O)c2ccc(F)cc2)ccc1NC(=O)c1ccco1`, the activation is 10.4% (inactive).

As to `O=C(Nc1c(Br)cc2c(c1Br)Cc1cc([N+](=O)[O-])ccc1-2)C(Cl)Cl`, the activation is -16.6% (inactive).

In the case of `COc1cccc(CNC(=O)CCCC(=O)Nc2cccc([N+](=O)[O-])c2)c1`, the activation was -21% (inactive).

Consider `COc1ccc(-c2cc3ncccc3cn2)cc1`, for which the activation is 72% (inactive).

As for `Cn1c(-c2ccc(F)cc2)cc2onc(-c3ccccc3Cl)c2c1=O`, the activation was 76.3% (inactive).

Consider `CCc1ccc(NC(=O)Cn2ncn3c(cc4ccccc43)c2=O)cc1`, for which the activation was -8.34% (inactive).

With `CSc1ccccc1NC(=O)c1cnc2sc(C)cn2c1=O`, the activation is 126% (active).

As for `COc1cc2c(cc1CNC[C@H]1O[C@@H](n3cnc(C(N)=O)n3)[C@H](O)[C@@H]1O)OCO2`, the activation is -7.21% (inactive).

For the compound `CCS(=O)(=O)Nc1ccc(C(=O)NCCSc2ccccc2)cc1`, the activation is 82.4% (active).

Regarding `Cc1nc2ccc(N)nc2nc1C`, the activation is -1.9% (inactive).

Take `Cc1ccc(C(=O)CNc2ccc(F)cc2)cc1`: the activation is -0.394% (inactive).

As for `Cc1occc1C(=O)Nc1nnc(-c2ccncc2)s1`, the activation was 23% (inactive).

Turning to `NN=C(NN=Cc1ccccc1)c1ccccc1`, the activation is 35.2% (inactive).

For `C=CCNc1cnn(-c2ccc(C)cc2)c(=O)c1Cl`, the activation is 108% (active).

With `Cc1ccc2nc(N3C(=O)C(O)=C(C(=O)c4ccco4)C3c3cccc(O)c3)sc2c1` (configuration not stated), the activation is 10% (inactive).

Consider `C=CC(=O)Nc1ccc(Nc2ccnc(Nc3ccc(N4CCN(C)CC4)cc3)n2)cc1`, for which the activation was -13.2% (inactive).

In the case of `C=CCn1c(SCn2nnc3ccccc3c2=O)nnc1-c1ccc(Cl)cc1`, the activation was -11% (inactive).

For the compound `COc1ccc(OCc2cc(C(=O)NCC3(C)COC3)no2)c(Cl)c1`, the activation was 37.2% (inactive).

As to `CC(C#N)OC(=O)c1cccnc1SCC(=O)Nc1ccc2c(c1)OCO2` (configuration not stated), the activation was -11.6% (inactive).

Turning to `CC(=O)OC1CCC2C3CCC4=C(CC(F)C(=O)C4)C3CCC12C` (configuration not stated), the activation was 0.663% (inactive).

Turning to `NC(=O)N1CCc2ccccc21`, the activation is -5.85% (inactive).

Turning to `CSCCC(NS(=O)(=O)c1ccc(C)cc1)C(=O)N(C)CC(=O)Nc1ccccc1Br` (configuration not stated), the activation was -13.8% (inactive).

As to `Cc1ccc(C)c(C(C)NC(=O)C2CCCO2)c1` (configuration not stated), the activation is -7.6% (inactive).

`CC(=O)Nc1ccc(-c2csc(NC(=O)Nc3ccccc3)n2)cc1`: the activation is -48.4% (inactive).

On to `CC(C)(C)C(=O)c1cnc(Nc2ccccc2)s1`, for which the activation was 124% (active).

Consider `O=S(=O)(O)c1cc2onnc2c2ccccc12`, for which the activation is -3.61% (inactive).

As to `CS(=O)(=O)N1CCc2cc(C(=O)Nc3ccccc3)ccc21`, the activation was 49.3% (inactive).

In the case of `O=S(=O)(Cc1ccc(Cl)cc1Cl)c1ccc(Cl)cc1`, the activation is 16.2% (inactive).

As for `COc1cc(C2CC(=O)Oc3cc(OC)c(OC)c(OC)c32)cc(OC)c1OC` (configuration not stated), the activation was 1.92% (inactive).

For the compound `Cc1ccc(-c2nc(-c3ccncc3)no2)c(C)c1`, the activation was 70.8% (inactive).

Turning to `Cc1ccc(S(=O)(=O)N2CCN(C(=O)COC(=O)/C=C/c3cccc(Cl)c3)CC2)c(C)c1`, the activation was 4.12% (inactive).

For `O=C(Nc1ccc(Cl)cc1)/C(=C1\CCCN1)[N+](=O)[O-]`, the activation was 88.7% (active).

For the compound `Cc1ccc(NC(=O)C(=O)NCc2ccco2)c(C)c1`, the activation was 72.2% (inactive).

Turning to `Cc1ccccc1C(=O)Nc1ccccc1Sc1ccccc1`, the activation is -5.99% (inactive).

Consider `COc1cccc(NCCC(=O)c2cccc([N+](=O)[O-])c2)c1`, for which the activation is 85.6% (active).

Take `Cc1ccn(-c2cccc(-n3ccc(C)n3)n2)n1`: the activation was 119% (active).

Take `COc1cccc2[nH]c(C(=O)NCCc3ccccc3)cc12`: the activation is 110% (active).

As to `CCN(CC)C(=O)[C@H]1C[C@H](CC(=O)NCC23CC4CC(CC(C4)C2)C3)C(=O)N2CCc3c([nH]c4cc(CCC(=O)N(C)C)ccc34)[C@]12C`, the activation is -10.9% (inactive).

Take `COc1cc(/C=C2\Oc3ccc(C#Cc4ccc(O)cc4)cc3C2=O)cc(OC)c1`: the activation is -73.4% (inactive).

Turning to `Cc1ccc(N/C=C/C(=O)c2ccccc2)cc1C`, the activation was -1.56% (inactive).

For the compound `CC(C)(C)c1ccc(/C=C/C(=O)NCCCn2ccnc2)cc1`, the activation was -9.17% (inactive).

Regarding `CCCCc1ccc(NC(=S)NCCCN2CCOCC2)cc1`, the activation is 13.8% (inactive).

On to `CC(=O)c1sc(NC(=O)CCCOc2ccccc2C)nc1C`, for which the activation was -1.04% (inactive).

As for `FC(F)(F)c1ccc(-c2cccc3c2C2CC3CCN2Cc2ccccc2)cc1` (configuration not stated), the activation was -0.65% (inactive).

For `Cc1nn2cc(-c3ccc(Cl)cc3)cnc2c1Br`, the activation was 132% (active).

For the compound `COC(=O)C1C(=O)c2c([nH]c(C(=O)OCCSC)c2C)CC1C` (configuration not stated), the activation is 92.2% (active).

On to `O=C(NCCC1=CCCCC1)c1ccc(Cl)c([N+](=O)[O-])c1`, for which the activation was 31.3% (inactive).

As to `COc1ccc(NC(=S)N2N=CCC2c2ccccc2)cc1` (configuration not stated), the activation is 90.9% (active).

As to `CN(C)C(CNC(=O)c1cc2ccccc2o1)c1ccccc1` (configuration not stated), the activation was 1.76% (inactive).

Regarding `O=C(Cc1ccc(Cl)cc1)NCc1nc(-c2ccccc2)no1`, the activation is 14.2% (inactive).

As for `O=C(Nc1nnc(C2CC2)s1)c1cc(Cl)sc1Cl`, the activation was 6.39% (inactive).

`S=C(Nc1ccccc1)Nc1ccc2ccccc2c1`: the activation was 1.98% (inactive).

Turning to `Cc1nn(-c2ccccc2)c2c1C(c1cccc([N+](=O)[O-])c1)N(c1ccccc1)C(=O)N2` (configuration not stated), the activation was -8.33% (inactive).

With `C[C@@H]1NS(=O)(=O)c2cc(Cl)ccc2O[C@@H]1c1ccccc1`, the activation is 2.48% (inactive).

On to `COc1cc(OC)cc(-c2sc3ccc(OC)cc3c2-c2ccc3cc[nH]c3c2)c1`, for which the activation is 7.42% (inactive).

As to `COc1ccc(C(=O)NC2CCN(C(=S)Nc3ccccc3)CC2)cc1`, the activation was -0.484% (inactive).

For `CCCSc1ccc([C@H]2N[C@@](Cc3ccccc3)(C(=O)OC)[C@H]3C(=O)N(C)C(=O)[C@@H]23)cc1`, the activation was 1.47% (inactive).

For `COc1ccc(NC(=O)/C(N=Nc2cccc(S(=O)(=O)Nc3ccc(SC(F)F)cc3)c2)=C(\C)O)cc1`, the activation is -7.51% (inactive).

In the case of `COc1ccc(Nc2ncnc3sc(C)cc23)cc1`, the activation is 68.5% (inactive).

As for `CN(C)S(=O)(=O)c1ccc2oc(SCC(=O)Nc3ccccc3F)nc2c1`, the activation was 114% (active).

On to `COc1ccc2c(c1)C(=O)CC(c1ccccc1)O2` (configuration not stated), for which the activation is 54.8% (inactive).

Regarding `Cc1ccc(C(=O)NC(=S)Nc2ccccc2C)cc1`, the activation is 51.8% (inactive).

In the case of `Cn1c(N)cc(=O)n(C)c1=S`, the activation is -8.41% (inactive).

Consider `O=C(Nc1ccc(O)cc1)c1ccc(NC(=O)c2ccco2)cc1`, for which the activation was 30.3% (inactive).

As for `COc1ccc(S(=O)(=O)N2CCc3ccccc32)cc1C(=O)Nc1cc(S(C)(=O)=O)ccc1Cl`, the activation is -34% (inactive).

With `COc1ccc2nc(N3CCN(C(=O)c4ccc([N+](=O)[O-])o4)CC3)sc2c1`, the activation is -66.4% (inactive).

As for `Cc1ccc(NC(=S)NCc2ccccc2Cl)c(C)c1`, the activation is -11.2% (inactive).

As for `COc1ccccc1N(CC(=O)Nc1ccc(C)cc1Cl)S(=O)(=O)c1cccs1`, the activation was -4.34% (inactive).

Turning to `O=C(O)c1ccc(N/N=C/c2ccc3ncccc3c2)cc1`, the activation is -58.9% (inactive).

For the compound `CCCCNCCS(=O)(=O)NCc1ccccc1`, the activation was 11.7% (inactive).

In the case of `S=C(NCc1ccc(Cl)cc1)NC1CCCCC1`, the activation is -7.01% (inactive).

For `CSc1ccccc1OCc1cc(C(=O)N(C)CCc2c(C)n[nH]c2C)no1`, the activation is 1.76% (inactive).

As to `Oc1ccc(-n2nnnc2SCc2c(F)cccc2Cl)cc1`, the activation was 0.316% (inactive).

Regarding `CSCCC(NC(=O)c1ccccc1)C(=O)N1CCN(Cc2ccc(Cl)cc2)CC1` (configuration not stated), the activation was -8.56% (inactive).

As for `Cc1ccc(Nc2c(O)nc[nH]c2=O)cc1C`, the activation was -6.95% (inactive).

On to `COc1cccc(C=CC(=O)C=CC=Cc2ccccc2)c1`, for which the activation is -4.72% (inactive).

Turning to `COc1ccc(C2NCCCC2c2ccccc2)cc1` (configuration not stated), the activation is -15.7% (inactive).

With `Clc1ccccc1SCc1nc2ccccc2[nH]1`, the activation was 98.6% (active).

Consider `N#CC(=C1SC=CS1)c1nc(-c2ccccc2)cs1`, for which the activation was 47.6% (inactive).

On to `Cc1ccc(-c2noc(C3CCCN(C(=O)c4cccc(Cl)c4)C3)n2)o1` (configuration not stated), for which the activation is 102% (active).

Regarding `Cc1nn(-c2ccc([N+](=O)[O-])cc2)c(N)c1-c1ccccc1`, the activation is 97.5% (active).

Consider `CCOC(=O)C(CO)NC(=O)C1(NC(C)=O)CCCC1` (configuration not stated) (Ac-[Ac5c]-[ξS]-OEt), for which the activation was 14.3% (inactive).

In the case of `Cc1ccc(C(=O)c2c(NC(=O)c3ccccc3)sc(C)c2C)cc1`, the activation was 24.2% (inactive).

With `Cc1cc(/C=C2/SC(=O)N(CC(=O)OC(C)C)C2=O)c(C)n1C`, the activation is 97.9% (active).

(Values after PubChem BioAssay AID588334 (Broad Institute, 2011).)
